Substitutions are numbered along the chain they refer to. Over roughly 24,000 sequences, “enrichment r” has its median near 0.99; the highest 2% begin near 3.7. Only a selection was taken, and the highest values are over-represented in it overall.
T1: UNK ZnF1-3 (human, UniProt Q9C0B0 31-174)
T1 sequence: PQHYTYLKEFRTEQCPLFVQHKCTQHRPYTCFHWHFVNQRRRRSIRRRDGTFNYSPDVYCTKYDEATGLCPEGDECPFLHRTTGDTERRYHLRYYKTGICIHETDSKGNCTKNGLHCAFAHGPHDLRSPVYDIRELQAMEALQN

B1: chr20:61576232:61576233:+_ENSG00000101193_ENST00000266069|hu_hu|FALSE|FALSE (ssRNA)
RNA: GGGAGUUCUACAGUCCGACGAUCGGAUCCACCACGCAAGCGCAGGCGCUACUUGGGCUCCUCAAUCACACCCUUGCUGAGGUCUGUCAUUUUGGGAUAUUUUACUUUCUUCUGGUCCAGCUCGUUCUGAGCCCAAAGUAGUAGCAACAGAGGAUUGAGCAUCA
B2: chr17:60770872:60770873:+_ENSG00000011028_ENST00000303375|hu_hu|hu_hu_hu_mus_True|28_78 (ssRNA)
RNA: GGGAGUUCUACAGUCCGACGAUCUCUUUAAAAAAAAAAAAAAAAAGACAAACAAUAAUAAUGGCACUCGAGAAUCAAGAACUACAAUAGAGGGUCCGCUUUGAGUUGUCCAUGUUCUCGUCCUGCACUGGGACACGGGGACUGCAACAGAGGAUUGAGCAUCA
B3: chr17:60770872:60770873:+_ENSG00000011028_ENST00000303375|hu_hu|hu_hu_hu_mus_True|8_78 (ssRNA)
RNA: GGGAGUUCUACAGUCCGACGAUCUCUUUAAAAAAAAAAAAAAAAAGACAAACAAUAAUAAUGGCACUCGAGAAUCAAGAACUACAAUAGAGGGUCCGCUUUGAGUUUUUGUUCACAUCGUCCUGCAACGCUGUCGCGGGACUGCAACAGAGGAUUGAGCAUCA
B4: chr17:60770872:60770873:+_ENSG00000011028_ENST00000303375|hu_hu|hu_hu_hu_mus_True|78_78 (ssRNA)
RNA: B2 RNA with G107U, C109U, C110G, A111U, G113C, U114A, U115C, C116A
B5: chr17:60770872:60770873:+_ENSG00000011028_ENST00000303375|hu_hu|hu_hu_hu_mus_True|28_88 (ssRNA)
RNA: GGGAGUUCUACAGUCCGACGAUCUCUUUAAAAAAAAAAAAAAAAAGUUUAAAAACAAUAGCACAUUUCGAGAAUCAAGAACUACAAUAGAGGGUCCGCUUUGAGUUGUCCAUGUUCUCGUCCUGCACUGGGACACGGGGACUGCAACAGAGGAUUGAGCAUCA
B6: chr17:60770872:60770873:+_ENSG00000011028_ENST00000303375|hu_hu|hu_hu_hu_mus_True|78_88 (ssRNA)
RNA: GGGAGUUCUACAGUCCGACGAUCUCUUUAAAAAAAAAAAAAAAAAGUUUAAAAACAAUAAUGGCACUCGAGAAUCAAGAACUACAAUAGAGGGUCCGCUUUGAGUUUUUGUUCACAUCGUCCUGCACUGGGACACGGGGACUGCAACAGAGGAUUGAGCAUCA
B7: chr17:60770872:60770873:+_ENSG00000011028_ENST00000303375|hu_hu|hu_hu_hu_mus_True|58_78 (ssRNA)
RNA: B6 RNA with U47A, U48C, U49A, A52C, C55U, A77U, G78C, A86G
B8: chr17:60770872:60770873:+_ENSG00000011028_ENST00000303375|hu_hu|hu_hu_hu_mus_True|1_78 (ssRNA)
RNA: GGGAGUUCUACAGUCCGACGAUCUCUUUAAAAAAAAAAAAAAAAAGACAAACAAUAAUAAUGGCACUCGAGAAUCAAGAACUACAAUAGAGGGUCCGCUUUGAGUUUUUGUUCACAUCGUCCUGCACUGGGACACGACCAGGACAACAGAGGAUUGAGCAUCA
B9: chr11:10830335:10830336:-_ENSG00000110321_ENST00000339995|hu_hu|FALSE|FALSE (ssRNA)
RNA: GGGAGUUCUACAGUCCGACGAUCGCAGCUGCCUCCUCAGGAUCCGGUCGUCGGGGAUAGGGAAGGGAGGGGAAAGGGGAACGGAAAACAAAAAAAAGGGGGAGGGAAGGGGGAGGAAGGAGUCGGGGACGGCCUCAAACUCAGCAACAGAGGAUUGAGCAUCA
B10: chr2:168009416:168009417:-_ENSMUSG00000051149_ENSMUST00000088001|perfect_dup|FALSE|FALSE (ssRNA)
RNA: GGGAGUUCUACAGUCCGACGAUCCAUAUGGUUGAGCAGAGUAUCUGUGGGUAAAUAGCGAUUACAGUAGAGGCAUUUGCUAGUAAAAUUGUGUAUUUUCAUAAUGUAGUUGGCUACUGCUGGGACUUUCUCAGCUUUAUGUUCCAACAGAGGAUUGAGCAUCA
B11: chr1:84034342:84034343:-_ENSMUSG00000045658_ENSMUST00000168574|mus_mus|FALSE|FALSE (ssRNA)
RNA: GGGAGUUCUACAGUCCGACGAUCGCCUGAGAAUGGUGAAAAUAGGCGUGGAGAUCUCCCAGCAGGAAGUGUUGGAAUAGGAGAGGAAAAAAAAAGUGAGAGGAGAGUCUGGAACCUUCCUCCCCAUCUGUACUCUCCUCAAGACAACAGAGGAUUGAGCAUCA
B12: 133834401_133834521_965_CDS_ENSMUSG00000050890_ENSMUST00000105876|mouse|control|control (ssRNA)
RNA: GGGAGUUCUACAGUCCGACGAUCUUUCAUUCGCCCAUUCAUAGACUUUUUCUUCACAGGGAUGAGAAGUUCCAUUUUGGGGUUUUCCAGAAGUGCCUCCCCAACAGGCACAAUUUCAGUCCCCUGCUUUACGUAACUCCCCAACAACAGAGGAUUGAGCAUCA
B13: chr8:95500983:95500984:-_ENSG00000164944_ENST00000437199|hu_hu|hu_hu_hu_mus_True|78_78 (ssRNA)
RNA: GGGAGUUCUACAGUCCGACGAUCAGAACACAUCUAUCGAGUAAAGGACCGUACAUGGACGACCUCUCCACUGCCUCCACUAACAAACUUUCCUCUCGAGCCUCCACUGCCGCUAUUUGUACUAGCCCAGGACGGUCCCAGGCCCAACAGAGGAUUGAGCAUCA
B14: chr7:141450121:141450122:+_ENSG00000106028_ENST00000265304|hu_mus|hu_hu_hu_mus_True|38_68 (ssRNA)
RNA: GGGAGUUCUACAGUCCGACGAUCUCAUCCGUUCUAUGCCUUUUCUUUUGUCUGGUCACUCAGAAAUAUAAUAUUAUCAGCUAUGAUUGUUGUUGCUUGUCGCCUCACAUUGUUUUUAUCCAUGUACUCGCCAUAGUCCACUUUCAACAGAGGAUUGAGCAUCA

What follows are binders tested against T1, UNK ZnF1-3 (assay: nsRBNS (natural sequence RNA bind-n-seq); RBNS binding buffer (assumed for nsRBNS): 25 mM Tris pH 7.5, 150 mM KCl, 3 mM MgCl2, 0.01% Triton X-100, 500 ug/ml BSA, 20 U/ml SUPERase-In, 4 C; UNK is unkempt and MSI1 is Musashi-1; names of the RNAs are library labels; protein concentration not given here; high values mean tight binding).

Binder	binding signal [enrichment R]
B1	0.749
B2	3.8
B3	2.96
B4	4.14
B5	3.43
B6	5.04
B7	3.98
B8	3.55
B9	2.73
B10	2.12
B11	1.32
B12	0.863
B13	1.53
B14	0.44

From publication PMC12136788
